Screens: PubChem BioAssay, National Center for Advancing Translational Sciences (NCATS)
Most compounds without a hit are left out; they make up all but 2.9% or so of the library.
DRD3 agonist: qHTS of D3 Dopamine Receptor Agonist: qHTS; D3R DiscoveRx beta-arrestin cells, luminescence, 90 min; 0.58% of 410,000 active; max activation, %; D(3) dopamine receptor (Homo sapiens), P35462; in the data active = max activation above about 30%
Target sequence (P35462 whole entry, looked up): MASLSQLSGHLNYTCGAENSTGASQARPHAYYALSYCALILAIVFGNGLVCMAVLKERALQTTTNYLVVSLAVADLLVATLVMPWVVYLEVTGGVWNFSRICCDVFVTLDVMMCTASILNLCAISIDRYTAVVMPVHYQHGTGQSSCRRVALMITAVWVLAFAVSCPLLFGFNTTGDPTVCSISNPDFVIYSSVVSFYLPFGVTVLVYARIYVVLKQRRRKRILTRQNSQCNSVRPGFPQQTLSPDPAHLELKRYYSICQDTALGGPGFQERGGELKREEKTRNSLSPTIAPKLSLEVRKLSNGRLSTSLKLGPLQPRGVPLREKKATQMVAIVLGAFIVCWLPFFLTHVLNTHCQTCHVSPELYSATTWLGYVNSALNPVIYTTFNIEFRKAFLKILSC
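Agonist-mode cell screen: cells plated at 1500/well and incubated overnight at 37 °C, then exposed to library compounds for 90 min at 37 °C. Detection reagent was added for 30–60 min at room temperature, and luminescence was read.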
Integrin act MD: qHTS for Activators of Integrin-Mediated Alleviation for Muscular Dystrophy | alpha7betagal myoblasts, beta-gal FDG fluorescence, 48 h | Potency, µM (highest dose often 38.3 µM), most hits filed as activators | 0.064% of 350,000 active | AID 624291, 2012; active = well fitted activation curve with a large enough effect; inconclusive = small, poorly fitted or top-dose-only effect; inactive = no such curve, though single readings can be large or run the other way; also: nearly all actives have a fitted effect of over 60% in size
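Alpha7betagal+/- myoblasts (passage 13) were plated 16-24 hr, then exposed to compounds (1:260 dilution of DMSO stock) for 48 hours at 37C. After MPER lysis, β-galactosidase reporter activity was read as FDG fluorescence (ex 480/em 540) after 30 minutes.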
DRD3 antagonist: qHTS of D3 Dopamine Receptor Antagonist: qHTS; D(3) dopamine receptor (Homo sapiens), P35462; D3R cells, DiscoveRx beta-arrestin luminescence, antagonist mode; stronger effect = lower value; max response, negative = inhibition, %; 2.5% of 360,000 active; AID 652054, 2013; in the data active = max response below about -50%; inconclusive = no clear call, values can overlap the other calls
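Cells plated overnight at 1500 cells/well, then exposed to library compounds with dopamine controls for 90 minutes at 37 degrees C. DiscoveRx reagent added for 30–60 minutes at room temperature; luminescence read, quantitative HTS format.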
Hits are given with their value; 0 = inactive; ? = inconclusive; - = no result given.

SMILES | DRD3 agonist | Integrin act MD | DRD3 antagonist
COc1ccc(Br)cc1CN1CCCC(C(=O)N2CCCCCC2)C1 (stereo not given) | 0 | 0 | ?
CCn1c(SCC(=O)NCC2CCCO2)nnc1-c1ccccc1 (stereo not given) | 0 | 0 | 0
N#Cc1cc([N+](=O)[O-])c(-n2nnc3ccccc32)c([N+](=O)[O-])c1 | 0 | 0 | -58
CC(Sc1ccc2c(c1)OCCO2)C(=O)Nc1ncc(Cl)cc1Cl (stereo not given) | 0 | 0 | 0
CCc1nonc1NC(=O)c1oc2c(C)c(C)ccc2c1C | 0 | 0 | -52
O=C(CSc1nc2c([nH]c3ccccc32)c(=O)n1-c1ccc(Cl)cc1)NC1CCCCC1 | 0 | - | -
CN1C(=O)NC(c2cccc([N+](=O)[O-])c2)C2=C1CC(C)(C)CC2=O (stereo not given) | 0 | 0 | 0
CC(C)CCN1C(=O)c2ccc(C(=O)Nc3ccccn3)cc2C1=O | 0 | 0 | 0
CC(=O)Nc1ccc(NC2=C/C(=N/S(=O)(=O)c3cccs3)c3ccccc3C2=O)cc1 | 0 | 0 | -66
CC12CCC(=O)N1C(C(=O)Nc1nccs1)CS2 (stereo not given) | 79 | 0 | 0
Cc1cc(N2CCCCCC2)n2nc(C)c(-c3ccccc3)c2n1 | 0 | 0 | 0
COc1ccc(-c2ccc3c(c2)S(=O)(=O)c2cccc(C(=O)NCCOc4ccccc4)c2C3=O)cc1OC | 0 | 0 | 0
CC(CNc1nc2ccccc2n2cnnc12)c1ccccc1 (stereo not given) | 0 | 0 | 0
COc1ccc(OCCOCCN2CCc3ccccc3C2)cc1 | 0 | 0 | -51
Cc1cc(C)c2cc(CN(Cc3ccc4c(c3)OCO4)Cc3nnnn3Cc3ccco3)c(=O)[nH]c2c1 | 0 | 0 | 0
O=C(NNC(=O)c1sc2cccc(Cl)c2c1Cl)NC1CCCCC1 | 0 | 0 | -74
O=C(NC1CCCCC1)c1ccc(CS(=O)Cc2ccc(Cl)cc2)o1 (stereo not given) | 0 | 0 | 0
Cc1cccc(C)c1NC(=O)NC1(C(=O)N2CCOCC2)CCCCC1 | 0 | 0 | 0
Cc1cc(C)n(/N=C/c2c[nH]c3ccccc23)c(=O)c1 | 0 | 0 | 0
NCCNc1ccc([N+](=O)[O-])c(Sc2nc3ccccc3[nH]2)c1 | 0 | 0 | 0
C/C(=N\NC(=O)c1ccccc1OCc1ccc(F)cc1)c1ccccn1 | 0 | 0 | 0
CC(C)CN1CCC(=O)N(CCOc2ccccc2)CC1 | 0 | 0 | 0
COC(=O)c1cn(NC(=O)Cc2ccc(Cl)c(Cl)c2)c(=O)c2ccccc12 | 0 | 0 | 0
COc1cc2c(cc1NC(=O)c1cc(-c3cccnc3)nc3ccc(C)cc13)oc1ccccc12 | 56.1 | 0 | 0
CC(C)(C)NCC(O)(c1ccc(Cl)cc1)c1ccc(Cl)cc1 | 0 | 0 | 0
SMILES | DRD3 agonist | Integrin act MD | DRD3 antagonist
CC(C)NC(=O)COc1coc(CN2CCN(c3cccc(Cl)c3)CC2)cc1=O | 0 | 0 | 0
CCOC(=O)c1ccc(NC(=O)c2ccc(CN3C(=O)CCn4nc(C)cc43)cc2)cc1 | 0 | - | -
COc1ccc2nc3n(c(=O)c2c1)-c1cc2ccccc2cc1C(=O)NC3Cc1ccc(O)cc1 (stereo not given) | 0 | 0 | 0
COc1cc(/C=N/Nc2nc3c(c(=O)n(C)c(=O)n3C)n2Cc2ccccc2)ccc1OC(=O)c1ccco1 | 65.6 | 0 | 0
O=C(c1cc2ccccc2o1)N1CCN(S(=O)(=O)c2ccccc2)CC1 | 0 | 0 | 0
Cc1nc(-c2cccc(C(F)(F)F)c2)sc1C(=O)O | 0 | 0 | 0
Cc1ccc(NC(=O)COC(=O)C2CC2)cc1Cl | 0 | 0 | 0
CC(Sc1nnc2ccccn12)C(=O)Nc1ncc(Cl)cc1Cl (stereo not given) | 0 | 0 | -50
COc1cccc(CN2CCN(S(=O)(=O)c3ccccc3)CC2)c1OC | 0 | 0 | 0
O=C(CCOc1ccccc1)Nc1ccccc1[N+](=O)[O-] | 0 | 0 | 0
COc1ccc(N2CC(C)Cn3c2nc2c3c(=O)n(CCc3ccccc3)c(=O)n2C)cc1 (stereo not given) | 0 | 0 | 0
COc1cccc(OC2(C)CCN(Cc3cccn3-c3nccs3)C2)c1 (stereo not given) | 0 | - | 0
Cc1ccnc(SC2CC(=O)N(c3ccc([N+](=O)[O-])cc3)C2=O)n1 (stereo not given) | 0 | 0 | 0
CS(=O)(=O)Oc1ccc(/C=N/NC(=O)c2ccncc2)cc1 | 0 | 0 | 0
COC(=O)C1=C(C)N(Cc2ccccc2)C(=NCCc2c[nH]c3ccccc23)N[C@H]1c1cccc(C(F)(F)F)c1 | 0 | 0 | 0
Cn1c(=O)c(-c2ccccc2)cc2ccccc21 | 47 | 0 | 0
O=C1CC2(CCCCC2)CC(=O)N1CCc1ccccc1 | 0 | ? | 0
Cc1cc(Cn2nc(C(=O)NCc3cccc(C(F)(F)F)c3)cc2-c2ccccc2)on1 | 0 | 0 | -60
Cc1cc(C)c(S(=O)(=O)c2ccc(Cl)cc2)c(Cl)n1 | 0 | 0 | 0
Cc1ccc(C(C)C)c(OCCNC(=O)c2cncc(Br)c2)c1 | 0 | 0 | -52
O=C1CSC(c2ccccc2Cl)N1 (stereo not given) | 0 | 0 | 0
O=[N+]([O-])c1ccc(O)c(C=NN2CCCCC2)c1 | 0 | 0 | -76
CCCC(C)c1oc(=O)cc(O)c1C (stereo not given) | 60.4 | 0 | 0
Cc1ccc2nc(NC(=O)C3CCN(S(=O)(=O)c4cc([N+](=O)[O-])ccc4Cl)CC3)sc2c1 | 0 | 0 | 0
Cc1ccccc1NC(=O)Nc1nc(C(N)C2CCCCC2)cs1 (stereo not given) | 0 | - | -84
SMILES | DRD3 agonist | Integrin act MD | DRD3 antagonist
O=[N+]([O-])c1ccc(N2CCNCC2)cc1Sc1nc2ccccc2[nH]1 | 0 | 0 | -66.5
O=C(Cn1ccc2ccccc2c1=O)NCCC(=O)Nc1ccc(F)cc1F | 0 | ? | 0
CC(O)(C#CCN1CCCCC1)c1ccccc1 (stereo not given) | 0 | 0 | ?
CCN(CC)S(=O)(=O)c1cccc(-c2n[nH]c(=S)n2/N=C/c2ccc(Br)cc2)c1 | 0 | 0 | -54
O=C(CN1CCN(c2ccccn2)CC1)N1c2ccccc2Sc2ccc(C(F)(F)F)cc21 | 0 | 0 | -62.1
CC(=O)NC(CC(=O)Nc1ccc(S(=O)(=O)N2CCCC2)cc1)c1ccccc1 (stereo not given) | 0 | 0 | ?
Cc1ccc(-c2nc3ccccc3c(=O)n2NC(=O)c2cccs2)cc1 | 0 | 0 | -51.0
O=C(NCC(c1cccnc1)N1CCOCC1)C(=O)Nc1ccc(F)cc1 (stereo not given) | 0 | - | -
COCc1cc(C)nc(SCC[N+](C)(C)CC(=O)Nc2cccc(C)c2)c1C#N | 0 | 0 | 0
O=S(=O)(c1ccc2c(c1)C(=NO)c1cc(S(=O)(=O)N3CCCCC3)ccc1-2)N1CCCCC1 | 0 | 0 | ?
N#CCC(=O)N1CCN(C=O)CC1 | 0 | 0 | 0
COCCn1c(=NC(=O)CSCC(=O)Nc2cc(C)on2)sc2cc(C(=O)OC)ccc21 | 0 | 0 | 0
CCCCNC(=O)c1nc(-c2cccnc2OC)oc1-c1ccc(Cl)cc1 | 0 | - | 0
CC(C)NC(=O)Nc1nnc([C@@H]2C[C@H](O)[C@@H](CO)O2)s1 | 38.4 | - | 0
CCOc1ccc2oc(C(=O)N(Cc3nnc(-c4ccccc4Cl)o3)C3CC3)c(C)c2c1 | 0 | 0 | 0
CN(C)c1ccc(N=Nc2ccc(S(N)(=O)=O)cc2)cc1 | 0 | 0 | 0
O=C(N/N=C/c1cc([N+](=O)[O-])ccc1O)C12CC3CC(CC(C3)C1)C2 | 0 | 0 | -93
